Experimental findings from PubChem BioAssay are described below.

Active and inactive are the calls of the source. Unless noted, no rule for the calls is given here.

Experiment [1] can be described thus: compounds binding Alexa647 anti-His antibody – biochemical, small-molecule microarray, 635 nm fluorescence, artefact control for SMM control protein annotation, primary screen (AID 1128).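 Also: score merges feature fluorescence with signal-to-noise for each printed compound spot.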 The following applies: higher = more signal.
The subject of experiment [2] is Human papillomavirus type 1a E7 protein (residues 1-88). The experiment can be described thus: HPV1a E7 small-molecule binders, primary screen, biochemical, small-molecule microarray, residues 1-88, 635 nm (AID 1129). The following applies: small-molecule microarray binding, fluorescence 635 nm; higher = more signal.
For experiment [3], the target named is Focal adhesion kinase 1 (Homo sapiens) (UniProt Q05397). The experiment can be described thus: PTK2 protein binding on printed compound slides – biochemical, small-molecule microarray, 635/667 nm fluorescence, BSA, DTT, primary screen (AID 1130).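 Also: composite of spot emission at 667 nm and signal to noise over triplicate slides.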 To be noted: 635 nm fluorescence, higher = more signal.
For experiment [4], the system named is Fibrinogen (Alexa647-labelled). The experiment can be described thus: Alexa647-fibrinogen binding to printed small molecules – biochemical, small-molecule microarray, 635/667 nm fluorescence, artefact control for SMM control-protein annotation, profiling panel (AID 1131).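 Also: z-score merges 667 nm fluorescence with per-spot signal-to-noise over triplicate slides.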 The following applies: fibrinogen-A647 binding fluorescence, higher = more signal.
Experiment [5] addresses Follistatin (Homo sapiens) (UniProt P19883). The experiment can be described thus: FST protein binding to printed compounds – biochemical, small-molecule microarray, 635/667 nm fluorescence, primary screen (AID 1132). To be noted: 635 nm fluorescence, higher = more signal.
Experiment [6] addresses Fibroblast growth factor 2 (Homo sapiens) (UniProt P09038). The experiment can be described thus: basic fibroblast growth factor binding to printed compounds – biochemical, small-molecule microarray, 635/667 nm fluorescence, primary screen (AID 1133). The following applies: FGF2, fluorescence 635/667, higher = more signal.
Experiment [7] in a line: JC-1 mitochondrial potential readout, lung cancer cells – cell-based, A549, JC-1 fluorescence, basal, 24 h, 100 nL, profiling panel (AID 1138).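 Also: A549 lung adenocarcinoma cells under basal conditions with no added stimulus; test concentration not given here.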 The following applies: higher = more signal.
The subject of a further experiment is Lefty1. The experiment can be described thus: Lefty1 protein binding to printed compounds – biochemical, small-molecule microarray, 635/667 nm fluorescence, primary screen (AID 1139). To be noted: fluorescence 635/667, higher = more signal.
The subject of experiment [8] is wheat germ agglutinin (Triticum aestivum), Alexa647-labelled. The experiment can be described thus: Alexa647-WGA lectin binding to printed small molecules – biochemical, small-molecule microarray, 635/667 nm fluorescence, artefact control for SMM control-protein annotation, profiling panel (AID 1140).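 Also: score merges 667 nm feature emission with signal to noise over triplicate slides.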 The following applies: WGA-A647 binding, 635 nm fluorescence, higher = more signal.

Experiment [9] has as its target Luciferin 4-monooxygenase (Photinus pyralis) (UniProt P08659). The experiment can be described thus: inhibition of purified Photinus pyralis luciferase – biochemical, luminescence, purified enzyme, 2006 set, primary screen (AID 1141).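 Also: cell-free assay with purified firefly luciferase at 100 ng per well in PBS; test concentration not given here.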 The following applies: purified firefly luciferase, SteadyGlo luminescence, 30 min; higher = more signal, called active from +8 up or from −8 down.

Experiment [10] relates to Wnt5a (protein binding on small-molecule microarray). The experiment can be described thus: small molecules binding Wnt5a protein – biophysical, small-molecule microarray, 635/667 nm fluorescence, primary screen (AID 1142).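 Also: fluorescence read at 667 nm with signal to noise per printed feature.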 To be noted: 635 nm fluorescence, higher = more signal.
Experiment [11] is described as follows: ATP-based viability of Huh7 replicon cells – cell-based, CellTiter-Glo luminescence, basal, 48 h, cytotoxicity control for HCV replication inhibitor project, primary screen (AID 1143).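 Also: Huh7 hepatoma cells carrying a hepatitis C replication reporter with no stimulus; test concentration not given here.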 To be noted: higher = more signal, called active from +8 up or from −8 down.
The nature of experiment [12]: Pseudomonas biofilm growth suppression – PAO1 strain, BacTiter-Glo luminescence, LB-PBS, primary screen (AID 1144). To be noted: P. aeruginosa PAO1 biofilm, 12 h, higher = more signal.
The nature of experiment [13]: basal CRE-LacZ reporter activity in PC12 – cell-based, unstimulated, primary screen (AID 1145). The following applies: no forskolin, luminescence, 4.5 h, higher = more signal, called active from +8 up or from −8 down.
Experiment [14] in a line: forskolin-driven CRE-LacZ activity in PC12 – cell-based, CRE-LacZ reporter, forskolin-stimulated, primary screen (AID 1146).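 Also: PC12 cells with 6xCRE LacZ reporter stimulated by forskolin 10 µM; beta-galactosidase reporter signal reflecting CREB driven transcription.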 The following applies: luminescence, 4.5 h, higher = more signal, called active from +8 up or from −8 down.
Experiment [15] concerns the target Streptavidin (Streptomyces avidinii) (UniProt P22629). The experiment can be described thus: compounds binding control protein streptavidin – biophysical, small-molecule microarray, 635/667 nm fluorescence, artefact control for SMM compound annotation, primary screen (AID 1147).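 Also: signal reflects streptavidin binding to arrayed compounds as a control protein.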 To be noted: higher = more signal.
Experiment [16] in a line: probe aInhba binding on compound microarray – biochemical, small-molecule microarray, 635/667 nm fluorescence, primary screen (AID 1148).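 Also: score merges 667nm spot fluorescence with signal-to-noise for antibody binding to printed compounds.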 To be noted: higher = more signal.
In experiment [17] the target is Torsin-1A (Homo sapiens) (UniProt O14656). The experiment can be described thus: TOR1A wild-type binding on microarray – cell lysate, small-molecule microarray, lysate, 635/667 nm, primary screen (AID 1149). To be noted: COS7 hTOR1A-WT lysate, 635 nm fluorescence, higher = more signal.
The target is the same in experiment [18]. The experiment can be described thus: torsin A mutant lysate binding on microarrays – cell lysate, small-molecule microarray, COS7 lysate, 635/667 nm fluorescence, primary screen (AID 1150).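 Also: score pools 667 nm emission and signal to noise measuring lysate protein binding.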 To be noted: COS7 hTOR1A mutant lysate, 635 nm fluorescence, higher = more signal.
Experiment [19] concerns Sonic hedgehog protein (Shh). The experiment can be described thus: Sonic hedgehog microarray binding compounds – biochemical, small-molecule microarray, 635/667 nm fluorescence, primary screen (AID 1151).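 Also: Shh protein binding to compounds spotted on small-molecule microarray slides; score combines spot fluorescence intensity with signal-to-noise across triplicate slides.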 The following applies: 635 nm fluorescence, higher = more signal.

Chain of Streptavidin (Streptomyces avidinii) (P22629 whole entry, looked up): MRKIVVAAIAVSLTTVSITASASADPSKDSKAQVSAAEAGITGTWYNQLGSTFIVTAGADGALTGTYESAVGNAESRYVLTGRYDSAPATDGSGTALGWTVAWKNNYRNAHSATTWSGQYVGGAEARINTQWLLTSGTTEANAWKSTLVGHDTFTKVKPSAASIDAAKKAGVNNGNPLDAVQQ
Chain of Fibroblast growth factor 2 (Homo sapiens) (P09038 whole entry, looked up): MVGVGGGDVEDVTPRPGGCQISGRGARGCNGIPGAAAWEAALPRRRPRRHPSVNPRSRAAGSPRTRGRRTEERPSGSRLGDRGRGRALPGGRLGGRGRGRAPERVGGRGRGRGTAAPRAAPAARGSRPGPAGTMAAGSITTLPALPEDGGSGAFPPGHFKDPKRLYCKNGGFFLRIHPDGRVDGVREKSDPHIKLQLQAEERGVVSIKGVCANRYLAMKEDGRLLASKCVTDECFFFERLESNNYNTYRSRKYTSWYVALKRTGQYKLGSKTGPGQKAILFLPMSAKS
Chain of Focal adhesion kinase 1 (Homo sapiens) (Q05397 whole entry, looked up): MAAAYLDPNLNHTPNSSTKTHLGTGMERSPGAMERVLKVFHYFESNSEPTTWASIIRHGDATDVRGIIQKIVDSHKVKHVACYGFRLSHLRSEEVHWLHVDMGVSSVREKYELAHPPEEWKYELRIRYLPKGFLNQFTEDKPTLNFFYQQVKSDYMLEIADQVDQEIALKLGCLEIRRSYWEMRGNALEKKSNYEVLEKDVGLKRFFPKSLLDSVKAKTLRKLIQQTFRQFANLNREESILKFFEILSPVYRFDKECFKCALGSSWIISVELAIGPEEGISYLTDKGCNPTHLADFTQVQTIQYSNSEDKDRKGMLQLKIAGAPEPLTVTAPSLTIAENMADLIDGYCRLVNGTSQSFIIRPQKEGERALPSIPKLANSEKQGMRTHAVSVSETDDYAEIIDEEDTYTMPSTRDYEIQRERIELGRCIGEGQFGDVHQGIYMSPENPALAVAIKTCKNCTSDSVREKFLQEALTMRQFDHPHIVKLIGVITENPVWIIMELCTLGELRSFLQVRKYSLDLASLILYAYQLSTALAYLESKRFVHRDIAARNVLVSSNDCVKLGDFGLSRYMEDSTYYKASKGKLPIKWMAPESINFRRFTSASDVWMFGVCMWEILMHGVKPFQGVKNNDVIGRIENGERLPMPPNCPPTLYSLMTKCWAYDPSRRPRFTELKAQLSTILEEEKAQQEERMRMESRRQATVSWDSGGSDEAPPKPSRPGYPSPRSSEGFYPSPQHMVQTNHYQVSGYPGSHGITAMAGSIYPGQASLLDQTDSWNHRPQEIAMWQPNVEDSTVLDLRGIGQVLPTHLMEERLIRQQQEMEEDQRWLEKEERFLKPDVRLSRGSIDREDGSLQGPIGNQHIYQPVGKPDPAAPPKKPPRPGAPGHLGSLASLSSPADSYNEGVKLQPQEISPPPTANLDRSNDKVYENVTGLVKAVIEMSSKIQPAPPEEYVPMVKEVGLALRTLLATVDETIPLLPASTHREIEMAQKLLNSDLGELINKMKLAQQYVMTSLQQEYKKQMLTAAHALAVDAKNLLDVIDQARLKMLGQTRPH
Chain of Torsin-1A (Homo sapiens) (O14656 whole entry, looked up): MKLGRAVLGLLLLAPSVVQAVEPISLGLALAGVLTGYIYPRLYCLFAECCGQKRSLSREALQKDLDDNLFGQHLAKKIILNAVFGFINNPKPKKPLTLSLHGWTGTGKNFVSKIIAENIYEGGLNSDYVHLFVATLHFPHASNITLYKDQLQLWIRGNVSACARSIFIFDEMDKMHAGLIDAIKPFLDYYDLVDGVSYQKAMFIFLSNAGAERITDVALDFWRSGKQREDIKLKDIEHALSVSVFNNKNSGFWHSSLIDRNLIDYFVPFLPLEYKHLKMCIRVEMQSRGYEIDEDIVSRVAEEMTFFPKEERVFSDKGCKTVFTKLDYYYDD
Chain of Luciferin 4-monooxygenase (Photinus pyralis) (P08659 whole entry, looked up): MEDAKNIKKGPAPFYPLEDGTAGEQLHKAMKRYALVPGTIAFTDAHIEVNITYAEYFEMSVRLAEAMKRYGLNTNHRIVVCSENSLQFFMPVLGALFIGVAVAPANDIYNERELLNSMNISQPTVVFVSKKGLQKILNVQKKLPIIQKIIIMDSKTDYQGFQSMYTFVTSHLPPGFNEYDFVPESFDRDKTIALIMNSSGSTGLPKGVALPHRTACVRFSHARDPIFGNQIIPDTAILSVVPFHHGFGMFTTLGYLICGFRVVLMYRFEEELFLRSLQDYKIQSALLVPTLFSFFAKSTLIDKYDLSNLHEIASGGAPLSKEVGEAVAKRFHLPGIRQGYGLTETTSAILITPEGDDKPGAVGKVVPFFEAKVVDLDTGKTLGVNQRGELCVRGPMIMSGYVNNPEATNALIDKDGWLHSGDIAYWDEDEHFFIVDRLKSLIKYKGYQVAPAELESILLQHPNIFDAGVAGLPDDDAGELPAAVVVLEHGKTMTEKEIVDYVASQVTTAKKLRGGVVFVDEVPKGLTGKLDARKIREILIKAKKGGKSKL
Chain of Follistatin (Homo sapiens) (P19883 whole entry, looked up): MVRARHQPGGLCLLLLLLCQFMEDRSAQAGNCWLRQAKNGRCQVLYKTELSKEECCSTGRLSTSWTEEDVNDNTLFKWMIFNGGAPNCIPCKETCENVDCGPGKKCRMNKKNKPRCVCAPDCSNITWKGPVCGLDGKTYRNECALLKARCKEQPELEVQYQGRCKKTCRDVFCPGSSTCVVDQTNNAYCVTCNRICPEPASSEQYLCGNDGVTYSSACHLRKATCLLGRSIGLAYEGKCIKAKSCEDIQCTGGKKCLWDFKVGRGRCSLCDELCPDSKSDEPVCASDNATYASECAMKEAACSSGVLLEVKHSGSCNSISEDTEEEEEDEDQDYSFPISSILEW

Turning to `O=C(NN=C1C[C@@H](O)[C@@H](O)[C@@H]2[C@@H]3C(=O)N(C[C@@H]4CCCO4)C(=O)[C@@H]3CC[C@@H]12)OCc1ccccc1`, the composite z-score in experiment [1] was -0.391; in experiment [2], -0.645; in experiment [3], -0.345; in experiment [4], -0.545; in [5] it was 0.5; in [6] it was 0.23. For the same compound, the composite z-score in the experiment with Lefty1 is 0.305; in experiment [8] it was -0.248; in [10] it was 0.0252; in experiment [15] it was -0.34; in [16], -0.242; with Torsin-1A (Homo sapiens) [17], 2.6. Further, the composite z-score in the experiment with Torsin-1A (Homo sapiens) [18] is 2.72; in experiment [19] it was 0.604. In addition, the z-score in experiment [7] was 0.49; in [9] it was -0.827 (inactive); in [11], -0.746 (inactive); in experiment [12], 0.556 (inactive); in experiment [13] it was 0.694 (inactive); in [14] it was 0.13 (inactive).

Take `CO[C@@H]1C=CCC(=O)N[C@@H](C)C(=O)OC[C@@H](OC)[C@H](C)CCCC(=O)OC[C@H]1C`: the composite z-score in experiment [1] was 2.07; in experiment [2] it was -1.64; in [3], -0.195; in experiment [4] it was -1.64; in [5], 1.39; in experiment [6], 0.343. Besides, the composite z-score with Lefty1 is 1.37; in [8], -0.268; in experiment [10], 0.122; in experiment [15], 0.253; in experiment [16] it was -0.101; with Torsin-1A (Homo sapiens) [17], 3.16. The composite z-score in the experiment with Torsin-1A (Homo sapiens) [18] stood at 2.84; in [19] it was 1.71. In addition, the z-score in experiment [7] is -0.393; in experiment [9], 1.13 (inactive); in [11], -0.468 (inactive); in experiment [12] it was -0.499 (inactive); in experiment [13] it was -0.808 (inactive); in experiment [14], 0.0561 (inactive).

On to `CCCNC(=O)OC[C@H]1O[C@H](CCON=C(C)CCC(=O)OC[C@H]2O[C@H](c3ccccc3)C=C[C@@H]2Oc2ccc(OC)cc2)C=C[C@@H]1Oc1ccc(OC)cc1`, for which the composite z-score was 2.6 in experiment [1]; -1.45 in experiment [2]; -0.447 in [3]; -0.467 in experiment [4]; -0.342 in [5]; -0.273 in [6]. Besides, the composite z-score was 0.171 with Lefty1; 0.619 in experiment [8]; -0.109 in experiment [10]; 0.728 in experiment [15]; -0.125 in experiment [16]; -0.694 with Torsin-1A (Homo sapiens) [17]. In addition, the composite z-score was -0.243 with Torsin-1A (Homo sapiens) [18] and -0.137 in [19]. The z-score in [7] is 0.424; in experiment [9] it was 1 (inactive); in experiment [11], -1.13 (inactive); in experiment [12] it was -0.665 (inactive); in experiment [13], -0.478 (inactive); in [14], 0.913 (inactive).

Regarding `C[C@@H](c1ccccc1)N1C(=O)[C@H]2[C@H]3[C@H](O)[C@H](O)CC(=NO[C@@H]4O[C@H](CO)[C@@H](O)[C@H](O)[C@H]4O)[C@@H]3CC[C@H]2C1=O`, the composite z-score is 0.26 in [1]; 0.585 in experiment [2]; -0.0533 in experiment [3]; 0.19 in experiment [4]; 0.31 in experiment [5]; 0.281 in experiment [6]. Further, the composite z-score with Lefty1 is 0.351; in [8], -0.0604; in [10] it was 0.0794; in experiment [15], 0.238; in [16], -0.0626; in the experiment with Torsin-1A (Homo sapiens) [17] it was 1.1. Further, the composite z-score with Torsin-1A (Homo sapiens) [18] is 0.907; in [19], 0.116. Moreover, the z-score in experiment [7] is 0.269; in [9], 0.351 (inactive); in experiment [11] it was 0.401 (inactive); in experiment [12], -0.783 (inactive); in experiment [13] it was -0.566 (inactive); in [14] it was 0.331 (inactive).

As for `CC(C)[C@@H](OCc1ccccc1)[C@H](C)C=NOC[C@@H](O)COCc1ccco1`, the composite z-score in experiment [1] was 1.29; in [2] it was -0.244; in [3] it was -0.277; in experiment [4] it was -1.75; in experiment [5], -1.05; in experiment [6] it was -1.37. Besides, the composite z-score in the experiment with Lefty1 is -0.801; in [8], -1.29; in [10], -0.304; in [15], -2.14; in experiment [16], -0.32; with Torsin-1A (Homo sapiens) [17], -0.712. The composite z-score with Torsin-1A (Homo sapiens) [18] was -0.491; in experiment [19], -1.11. The z-score in experiment [7] was -0.541; in experiment [9], 0.331 (inactive); in [11], -0.33 (inactive); in experiment [12] it was 0.117 (inactive); in [13], 1.99 (inactive); in experiment [14], 0.109 (inactive).
